# A number with no mark means an inactive call. Results filed as inconclusive are left out. Calls of active or inactive are those of the source. The call rests on the fitted dose curve. Non-standard residues stand in square brackets, D forms with d. Residues, ends and D or L forms follow the SMILES beside them. pGlu = O=C1CC[C@@H](C(=O)O)N1
# Target: Acetylcholinesterase (Homo sapiens) (UniProt P22303)
# Assay: Acetylcholinesterase (AChE) small molecule antagonists: enzyme-based qHTS assay (AID 1347397); further: nearly all actives have a fitted effect of over 55% in size
# Settings: Potency: AChE enzyme activity inhibition; outcome: AChE enzyme activity inhibition; series mostly up to 115 µM; activity change, negative = inhibition: at the top concentration
# Summary of the method: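 rhAChE 50 mU/mL (dispensed) + cpd or DMSO, 30 min RT; add DTNB/acetylthiocholine cocktail, 10 min RT; colorimetric thiocholine readout. qHTS, 1536-well format.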
# On the % scale 0 is the no-effect control and ±100 the full control effect.
# Acetylcholinesterase (Homo sapiens), sequence (P22303 whole entry, looked up): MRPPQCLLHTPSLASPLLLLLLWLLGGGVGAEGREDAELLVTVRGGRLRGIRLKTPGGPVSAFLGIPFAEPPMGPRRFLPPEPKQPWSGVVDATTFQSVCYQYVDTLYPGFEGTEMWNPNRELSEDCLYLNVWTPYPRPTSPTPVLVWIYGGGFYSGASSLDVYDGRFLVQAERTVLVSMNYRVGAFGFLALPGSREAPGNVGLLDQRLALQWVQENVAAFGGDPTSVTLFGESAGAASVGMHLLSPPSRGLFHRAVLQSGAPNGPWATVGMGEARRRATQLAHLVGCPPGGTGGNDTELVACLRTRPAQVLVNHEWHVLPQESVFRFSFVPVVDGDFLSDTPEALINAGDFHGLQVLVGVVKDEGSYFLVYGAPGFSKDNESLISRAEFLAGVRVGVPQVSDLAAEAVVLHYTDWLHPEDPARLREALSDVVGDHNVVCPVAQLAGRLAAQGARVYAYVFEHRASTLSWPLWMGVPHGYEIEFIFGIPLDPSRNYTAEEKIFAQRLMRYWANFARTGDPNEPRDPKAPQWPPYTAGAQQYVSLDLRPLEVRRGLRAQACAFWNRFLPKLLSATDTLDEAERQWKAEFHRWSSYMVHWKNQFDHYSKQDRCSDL
SMILES,"activity change, negative = inhibition",Potency
CC(C)=CCl,0.687%,–
CN(C)/N=N/c1nc[nH]c1C(N)=O,–,inactive
CCCCC/C=C/CC(=O)OC,-0.138%,–
CCN1CCc2nc(N)oc2CC1,-0.0311% [at 53 µM],–
CC(C)=CC1CC(C)CCO1 (stereo unspecified),0.8%,–

# Target: Acetylcholinesterase (Homo sapiens) (UniProt P22303)
# Assay: Acetylcholinesterase (AChE) small molecule antagonists: fluorescence cell-based qHTS assay (AID 1347398); further: nearly all actives have a fitted effect of over 50% in size
# Settings: SH-SY5Y cells; Potency: AChE activity; outcome: AChE activity; series mostly up to 115 µM; activity change, negative = inhibition: at the top concentration
# Summary of the method: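 Read-out is Thiolite Green fluorescence at Ex/Em = 490/520 nm, formed by reaction with thiocholine released when cellular AChE in SH-SY5Y cells hydrolyzes acetylthiocholine. Compounds were preincubated 30 min at 37 C before substrate.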
SMILES,Potency,"activity change, negative = inhibition"
O=C1C(N(CO)C(=O)NCO)N(CO)C(=O)N1CO (stereo unspecified),inactive,–
O=C1Nc2ccccc2C1(c1ccc(O)cc1)c1ccc(O)cc1,inactive,–
Nc1ncnc(Nc2ccccc2)n1,–,5.7% [at 53.7 µM]
Cc1cc(C)c(/C=C2\C(=O)Nc3ccccc32)[nH]1,–,5.95% [at 53.7 µM]
O=C(O)c1ccc(-n2nc(-c3ccccc3O)nc2-c2ccccc2O)cc1,–,10.1% [at 53.7 µM]
CC1CCCC(=O)C1=O (stereo unspecified),–,1.37%
COc1ccccc1C=O,–,6.31%
O=S(=O)(O)c1ccc(Cl)cc1,–,3.75%
CC1(C)Cc2cccc(N)c2O1,–,-6.02%
C=C[C@@H](C)CCC=C(C)C,–,0.228%
C[C@]12CC[C@@H]3c4ccc(O)cc4CC[C@H]3[C@@H]1CC[C@@H]2OC(=O)CCC1CCCC1,inactive,–
CC(C)c1ccc2c(C(C)C)cc(C(C)C)c(S(=O)(=O)O)c2c1,–,-12.6%
CCNC(=O)[C@@H]1CCCN1C(=O)[C@H](CCCN=C(N)N)NC(=O)[C@H](CC(C)C)NC(=O)CNC(=O)[C@H](Cc1ccc(O)cc1)NC(=O)[C@H](CO)NC(=O)[C@H](Cc1c[nH]c2ccccc12)NC(=O)[C@H](Cc1cnc[nH]1)NC(=O)[C@@H]1CCC(=O)N1 ([pGlu]HWSYGLRP-NHEt),–,7.93% [at 53.7 µM]
O=[N+]([O-])c1cccc(Cl)c1,inactive,–
COC(=O)CCCCC(=O)O,–,-2.47%
CC(C)c1cc2c(cc1S(=O)(=O)O)[C@@]1(C)CCC[C@@](C)(C(=O)O)[C@@H]1CC2,–,3.16% [at 53.7 µM]

# — PubChem BioAssay (Tox21)
